Screens deposited in PubChem by Johns Hopkins Ion Channel Center.
KCNQ2 pot: potentiators of rat KCNQ2 potassium channel | O88943 | CHO-K1 KCNQ2, FluxOR thallium flux fluorescence; hits give high values | B-score at 10 µM | 310,000 compounds, 0.54% hits;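 active = fluorescence ratio B-score at least 3 SD of library B-scores, with initial fluorescence B-score within 3 of them, cut at about 5.3 in these data; same plate scores as AID 2156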;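 also: B-score of peak minus minimum over baseline fluorescence ratio after K+ and Tl+ stimulus; positive B-score means potentiation of KCNQ2 with more thallium influx and brighter signal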
KCNQ2 inh: KCNQ2 (rat) channel inhibition. 310,000 compounds, 1.1% hits. AID 2156. O88943. CHO-K1 KCNQ2, FluxOR thallium flux, 20 min; hits give low values. B-score at 10 µM;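 active = fluorescence ratio B-score at most minus 3 library SDs, with starting brightness B-score within 2 library SDs, cut at about -5.5 in these data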
Kir21 conf inh: confirmation of mouse Kir2.1 potassium channel inhibitors | Kir2.1-expressing cells, FluxOR thallium flux fluorescence; hits give low values | shares compounds with KCNQ2 pot | Tl flux remaining, % of negative control (hits give low values), % at 10 µM | 2,300 compounds, 41% hits;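 active = Primary-screen hit whose thallium flux fell at least 3 control SD below untreated wells in both duplicates, with normal baseline fluorescence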;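 also: 0% = blank wells without stimulus and 100% = stimulated no-compound controls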
HEK293 Tl flux: parental HEK293 activity in Kir2.1 inhibitor counter-screen; parental HEK293 cells, FluxOR thallium flux fluorescence; 0% = unstimulated blank wells; 2,300 compounds, 19% hits; shares compounds with KCNQ2 pot; FluxOR signal as % of negative control (100 = no effect), % at 10 µM;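 active = dye signal at least 3 control SD above or below untreated wells in both duplicates, raw fluorescence within 3, either direction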;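 also: percent is based on the flux ratio of peak minus minimum fluorescence over baseline F0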
CHO-K1 ctr: parental CHO-K1 activity in KCNQ2 potentiator counter-screen; shares compounds with KCNQ2 pot; parental CHO-K1 cells, FluxOR thallium flux fluorescence; zero = vehicle mean+3SD, 100% = vehicle-minus-blank window; activity increase over 3SD of controls, % at 10 µM; 1,200 compounds, 43% hits; AID 2282;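 active = signal rise of at least 3 SD above the untreated control mean, in both duplicate wells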;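 also: counter screen of KCNQ2 potentiator hits so any rise reflects channel-independent effects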
KCNQ1 pot spec: selectivity of KCNQ2 potentiators: effect on human KCNQ1. shares compounds with KCNQ2 pot. CHO KCNQ1 stable, FluxOR thallium flux fluorescence; beyond 3SD, as % of vehicle-control signal. activation over 3SD threshold, % at 10 µM. 1,200 compounds, 28% hits;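 active = fluorescence ratio rise of at least 3 SD of vehicle wells above their mean, in both replicate wells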;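 also: 0% = vehicle mean plus 3 SD and 100% = vehicle minus unstimulated blank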
Target sequence (P51787 whole entry, looked up): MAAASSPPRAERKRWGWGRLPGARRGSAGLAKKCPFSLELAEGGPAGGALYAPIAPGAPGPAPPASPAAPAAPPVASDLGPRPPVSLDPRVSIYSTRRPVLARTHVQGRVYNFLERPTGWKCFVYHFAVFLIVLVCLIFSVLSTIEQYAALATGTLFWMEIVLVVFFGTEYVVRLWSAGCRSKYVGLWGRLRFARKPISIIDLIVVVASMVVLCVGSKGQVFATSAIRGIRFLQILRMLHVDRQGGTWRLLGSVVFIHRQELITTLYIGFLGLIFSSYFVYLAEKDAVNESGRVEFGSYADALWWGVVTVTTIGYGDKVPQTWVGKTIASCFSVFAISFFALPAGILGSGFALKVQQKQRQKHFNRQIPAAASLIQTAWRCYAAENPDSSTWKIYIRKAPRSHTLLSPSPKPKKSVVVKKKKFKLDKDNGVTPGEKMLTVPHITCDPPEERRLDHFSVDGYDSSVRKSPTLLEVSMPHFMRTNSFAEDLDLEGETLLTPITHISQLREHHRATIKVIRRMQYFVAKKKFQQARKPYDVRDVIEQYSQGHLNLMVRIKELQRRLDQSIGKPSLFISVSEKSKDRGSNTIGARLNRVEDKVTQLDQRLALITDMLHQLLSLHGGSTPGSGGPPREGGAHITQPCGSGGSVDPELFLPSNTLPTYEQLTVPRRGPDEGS
KCNQ2 pot confirm: rat KCNQ2 channel potentiator confirmation. shares compounds with KCNQ2 pot. CHO-KCNQ2 cells, FluxOR thallium flux fluorescence. potentiation, less the hit threshold, % at 10 µM. 1,200 compounds, 68% hits. AID 2287;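 active = fluorescence ratio rising 3 SD or more over the vehicle control mean in both replicates, plus primary screen hit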;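 also: peak minus minimum thallium fluorescence divided by baseline after K/Tl stimulus; 0% = vehicle mean plus 3 SD and 100% = vehicle minus unstimulated blank difference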
Kir21 spec: tests whether KCNQ2 potentiators also affect mouse Kir2.1. 1,200 compounds, 2% hits. activity over 3SD threshold, % at 10 µM. HEK293 Kir2.1, FluxOR thallium flux fluorescence. shares compounds with KCNQ2 pot. AID 2345;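 active = fluorescence ratio rise of at least 3 SD above the vehicle-control mean, seen in both replicates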;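 also: 0% = vehicle mean plus 3 SD and 100% = vehicle minus no-stimulus blank window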
KCNQ2 W236L pot: KCNQ2 potentiators acting on retigabine-insensitive rat KCNQ2 W236L mutant; shares compounds with KCNQ2 pot; current increase over 3SD of negative controls (%), hits give high values, % at 25 µM; CHO KCNQ2-W236L, automated patch clamp current; 940 compounds, 10% hits;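 active = current increase at least 3 SD of the untreated controls above them in both duplicate recordings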
* = called active by the depositor; i = inactive; x = not tested or not shown; + = active, no number. Only some compounds are listed: those with a hit (about 1.6% of all), similar ones and a draw of the others.

SMILES	KCNQ2 pot	KCNQ2 inh	Kir21 conf inh	HEK293 Tl flux	others
c1ccc(CNc2c3ccccc3nc3ccccc23)cc1	1.1	i	24%*	i
CCCCCCCCCCOC(=O)Cn1c(COc2ccccc2)[n+](C)c2ccccc21	x	i	i	i
CCC(Sc1nc(N)cc(N)n1)C(=O)O (configuration not stated)	1.6	i	x	x
CSc1ncc(Cl)c(C(=O)Nc2nnc(SC/C=C/c3ccccc3)s2)n1	5.5*	i	i	i	CHO-K1 ctr=6.5*;KCNQ1 pot spec=-28;KCNQ2 pot confirm=-2;Kir21 spec=-36;KCNQ2 W236L pot=i
COc1ccc(CN2CCCN(S(=O)(=O)c3ccc(Br)cc3)CC2)cc1	x	i	56%*	i
CN(C)c1ccc(C(C(=O)NC2CCCC2)N(C(=O)c2csnn2)C2CC2)cc1 (configuration not stated)	x	i	x	x
COC(=O)c1ccc(OCC(O)CNCC(c2ccc(OC)cc2)N(C)C)c(OC)c1 (configuration not stated)	0.54	i	x	x
COc1cc(NS(=O)(=O)c2ccc(NC(=S)NC(=O)CC(C)C)cc2)nc(OC)n1	0.64	i	x	x
COc1ccc(-c2nnn(CC(=O)NCCc3c[nH]c4ccccc34)n2)cc1OC	0.28	i	x	x
Cc1c(Br)c([N+](=O)[O-])nn1CC(=O)N(C)Cc1ccccc1	0.66	i	x	x
CC(C)[C@H](NC(=O)N1CCn2c1nc1ccccc12)C(=O)NCc1ccc(F)cc1	x	i	x	x
O=C1CN(S(=O)(=O)c2cccc(Cl)c2Cl)c2ccccc2N1	1.2	i	59%*	i
CC(=O)N(C1CC(C)C(C#N)(C#N)C1(C#N)C#N)N(C)C (configuration not stated)	24*	i	i	63%*
C/C=C(\C)C(=O)OC1c2c(ccc3ccc(=O)oc23)OC(C)(C)C1OC(C)=O (configuration not stated)	1.3	i	x	x
COc1ccccc1NC(=O)C1CC(O)CN1C(=O)Oc1ccccc1 (configuration not stated)	x	i	x	x
Cc1c(NC(=O)CCCCCN2C(=O)c3ccccc3C2=O)c(=O)n(-c2ccccc2)n1C	x	i	x	x
c1ccc(-c2n[nH]c(-c3ccccn3)n2)cc1	14*	i	i	i	CHO-K1 ctr=-10;KCNQ1 pot spec=-15;KCNQ2 pot confirm=48*;Kir21 spec=-21;KCNQ2 W236L pot=i
Cc1ccc(NC(=O)CSCC(=O)Nc2ccccc2N2CCCC2)cc1	1.4	i	74%*	74%*
C/C=C/c1ccc(OCCOCCNCc2ccccc2)c(OC)c1	0.43	i	30%*	i
CN(C)c1cc(Nc2ccc(O)cc2)c([N+](=O)[O-])c2nonc12	x	i	x	x
CCn1cc(C(=O)NCCc2ccccc2)c(=O)c2cc(S(=O)(=O)N(C)C)ccc21	0.02	i	i	i
C(#Cc1ccccc1)CN1CCN(c2ccccn2)CC1	0.75	i	x	x
Cc1ccc(/C=C(\NC(=O)c2ccc(C)cc2)c2nc(=S)[nH][nH]2)cc1	6*	i	i	i	CHO-K1 ctr=-4;KCNQ1 pot spec=-23;KCNQ2 pot confirm=-18;Kir21 spec=-37
Cc1ccc(NC(=O)c2cc(S(=O)(=O)N3CCOCC3)c(Br)s2)cc1	x	i	x	x
Cc1cccc(NC(=O)C2CC2c2ccccc2)c1C (configuration not stated)	18*	i	i	i	CHO-K1 ctr=-6;KCNQ1 pot spec=-11;KCNQ2 pot confirm=47*;Kir21 spec=-23;KCNQ2 W236L pot=i
SMILES	KCNQ2 pot	KCNQ2 inh	Kir21 conf inh	HEK293 Tl flux	others
O=C(NCCCn1ccnc1)C(=O)c1c[nH]c2ccccc12	x	i	x	x
C=CCNCc1cccn1-c1sc2c(c1C#N)CCCC2	0.43	i	x	x
COc1ccc(-c2nc(CS(=O)CC(=O)NC3CCCc4ccccc43)c(C)o2)cc1OC (configuration not stated)	x	i	x	x
COCCN=C1N[C@@H](c2ccc(Br)cc2)C(C(=O)OC)=C(C)N1Cc1ccccc1	x	i	32%*	74%*
CC(C)c1nnc(SCC(=O)NCCC2=CCCCC2)n1N	5.9*	i	i	i	CHO-K1 ctr=-17;KCNQ1 pot spec=2.2*;KCNQ2 pot confirm=24*;Kir21 spec=-21;KCNQ2 W236L pot=2.6%*
COc1ccc(CCC(=O)Nc2ccc(Cn3ccnc3)cc2)cc1	x	i	x	x
Cc1ccc(NC(=O)NCC2CCN(Cc3cc(C)ccc3Cl)CC2)c(C)c1	4.8	i	x	x
O=C(Nc1nnc(-c2ccc3c(c2)CCCC3)o1)c1ccccc1Cl	9.4*	i	i	i	CHO-K1 ctr=-22;KCNQ1 pot spec=-15;KCNQ2 pot confirm=12*;Kir21 spec=-21;KCNQ2 W236L pot=i
OCCC1CN(Cc2cccc(-n3cccn3)c2)CCN1Cc1ccccc1 (configuration not stated)	0.48	i	x	x
NC(=O)CSCc1cccc(Br)c1	x	i	x	x
CCCCN1CCc2c([nH]c3c(C)cccc23)C1=O	1.5	i	x	x
O=C(Oc1c(CN2CCOCC2)cc(Cl)c2cccnc12)c1cccs1	x	i	x	x
CC(C)(C)C(=O)Nc1cccc(OC(F)(F)C(F)Cl)c1 (configuration not stated)	5.8*	i	i	i	CHO-K1 ctr=-15;KCNQ1 pot spec=11*;KCNQ2 pot confirm=30*;Kir21 spec=-40;KCNQ2 W236L pot=i
CCOC(=O)c1cnc2c(OC)cccc2c1Oc1ccccc1	x	i	48%*	i
N#Cc1c(N)sc2c1CCN(CCc1ccccc1)C2	x	i	x	x
COc1cccc(-c2noc(-c3ccc(Br)o3)n2)c1	x	i	x	x
CC(C)(C)c1ccccc1OCCCCCn1ccnc1	-6.1	-6.1*	39%*	i
CCc1ccc(OCC(=O)NC2CCCCC2)c(Br)c1	23*	i	i	i	CHO-K1 ctr=138*;KCNQ1 pot spec=-16;KCNQ2 pot confirm=72*;Kir21 spec=-44;KCNQ2 W236L pot=i
COc1cccc(-c2nc(CS(=O)(=O)CC(=O)NCCCc3ccccc3)c(C)o2)c1	x	i	x	x
Cc1cc(C)cc(OCC(=O)N/N=C/c2ccco2)c1	x	i	x	x
O=C1C(Cl)=C(Nc2ccccc2)C(=O)c2ccccc21	x	i	x	x
CCc1ccc(C(C)NC(=O)c2cccs2)cc1 (configuration not stated)	5.3*	i	i	i	CHO-K1 ctr=-18;KCNQ1 pot spec=46*;KCNQ2 pot confirm=-2;Kir21 spec=-33;KCNQ2 W236L pot=i
Fc1ccc(Oc2ccnc(Cl)n2)c(Cl)c1	x	i	x	x
O=c1c2c(-c3cccs3)csc2ncn1/N=C/c1ccccn1	x	i	x	x
O=C(NCc1ccc(F)cc1)C(c1ccccc1)c1ccccc1	x	i	x	x
CC1(C)NC(=O)N(CCCOc2ccc(Br)cc2Cl)C1=O	0.39	i	x	x
